Experimental data reported in article PMC5540273 (PLoS ONE, 2017).

Columns and labels:
Settings in all cases: concentration: 1 μM, replicates: in singlicate; n = 1
NIM1 = system: T1, NIM1
T1 construct: gene MGC42105

NLK = system: NLK
OSR1 = system: T2, OSR1
T2 construct: gene OXSR1

PAK1 = system: PAK1
PAK2 = system: PAK2
PAK3 = system: PAK3
PAK4 = system: PAK4
PAK6 = system: PAK6
PAK7 = system: PAK7
PCTK1 = system: T3, PCTK1
T3 construct: gene CDK16
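Note: KINOMEscan kinase panel screen.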

| Compound | %Inh (NIM1) | %Inh (NLK) | %Inh (OSR1) | %Inh (PAK1) | %Inh (PAK2) | %Inh (PAK3) | %Inh (PAK4) | %Inh (PAK6) | %Inh (PAK7) | %Inh (PCTK1) |
| --- | --- | --- | --- | --- | --- | --- | --- | --- | --- | --- |
| Cl.Cl.NC(CNC(=O)c1cc(Br)c(-c2ccnc3[nH]ccc23)s1)c1ccccc1 (centres unmarked) [GSK1322949] | 65% | 22% | 34% | 32% | 36% | 67% | 0% | 16% | 46% | 21% |
| COc1cccc(CC(=O)N2CCc3cc(-c4cn(C)c5ncnc(N)c45)ccc32)c1 [GSK2608899] | 0% | 5% | 6% | 13% | 4% | 50% | 2% | 0% | 18% | 3% |
| CNc1nccc(-c2ccc3c(N)n[nH]c3c2)n1 [GSK2206003] | 15% | 14% | 18% | 4% | 9% | 48% | 4% | 5% | 9% | 0% |
| COc1ccc(C2=C(Nc3cccc(O)c3)C(=O)NC2=O)cc1 [SB-390766] | 0% | 35% | 4% | 15% | 12% | 30% | 0% | 10% | 0% | 5% |
| CCNC(=O)/C=C/c1n[nH]c2cc(Sc3ccccc3C(=O)NC)ccc12 | 2% | 57% | 0% | 0% | 0% | 0% | 0% | 4% | 20% | 7% |
| CN(c1ccc(NC(=O)Nc2cccc(Cl)c2)cc1)c1ccnc(N)n1.Cl [GW830707] | 0% | 4% | 0% | 5% | 34% | 6% | 1% | 7% | 0% | 0% |
| Cl.O=C(Nc1ccc(Oc2ccc3[nH]c(NC(=O)c4ccco4)nc3c2)cc1)Nc1cc(C(F)(F)F)ccc1F [GW683134] | 4% | 6% | 8% | 0% | 0% | 59% | 0% | 0% | 0% | 7% |
| O=C(Nc1n[nH]c2nc(-c3ccccc3O)ccc12)C1CC1 [SB-711880] | 0% | 10% | 0% | 0% | 0% | 0% | 33% | 8% | 26% | 11% |
| Fc1cc(Cl)ccc1Nc1ccnc2cc(-c3ccc(CN4CCOCC4)o3)ccc12 [GW560109] | 15% | 10% | 8% | 0% | 0% | 5% | 0% | 0% | 0% | 1% |
| Cc1ccc(-c2ccc3occ(-c4ccc(S(C)=O)cc4)c3c2)nn1 (centres unmarked) | 0% | 1% | 0% | 6% | 4% | 0% | 1% | 0% | 0% | 0% |
| CN(C)c1ncnc2nc[nH]c12 [SKF-31736] | 4% | 0% | 0% | 8% | 43% | 12% | 6% | 0% | 15% | 17% |
| CC(C)NCC(Cc1ccccc1)NC(=O)c1cc(Br)c(-c2ccnc3[nH]ccc23)s1.Cl.Cl (centres unmarked) [GSK1383281] | 0% | 22% | 1% | 11% | 0% | 75% | 18% | 47% | 47% | 1% |
| Cc1ccc(NC(=O)c2cccc(N3CCCCC3)c2)cc1-c1ccc(C(=O)NCC2CC2)cc1 [GSK1917008] | 15% | 5% | 24% | 14% | 24% | 21% | 0% | 0% | 2% | 12% |
| CN(c1ccc(NC(=O)N2CCN(CCCN3CCOCC3)CC2)cc1)c1ccnc(Nc2ccc(CS(C)(=O)=O)cc2)n1.Cl [GW830899] | 0% | 0% | 0% | 0% | 0% | 0% | 0% | 25% | 2% | 0% |
| Cn1cc(-c2cnc(N)c3c(-c4ccc5c(c4)CCN5C(=O)Cc4ccccc4)csc23)cn1 [GSK2593074] | 0% | 17% | 0% | 17% | 0% | 13% | 0% | 17% | 3% | 0% |
| COc1cc(Nc2nccc(N3CCC(NC(=O)Nc4ccc5c(c4)OCO5)C3)n2)cc(OC)c1OC (centres unmarked) [GSK1379766] | 4% | 0% | 0% | 0% | 0% | 0% | 0% | 0% | 4% | 16% |
| Cc1ccc(NC(=O)c2ccnc(N3CCCCC3)c2)cc1-c1ccc(C(=O)NCC2CC2)cc1 [GW775610] | 8% | 15% | 0% | 0% | 0% | 15% | 17% | 0% | 0% | 73% |
